The whole screen tested about 350,000 compounds, of which about 260 (0.074%) were called active. Entries that show only a call come without a potency. Not shown: some 8% with an inconclusive outcome. Calls come from the whole dose curve; as a rule, active = well fitted inhibition curve with a large enough effect; inconclusive = small, poorly fitted or top-dose-only effect; inactive = no such curve, though single readings can be large or run the other way. Only a selection was taken, and actives are over-represented in it overall.
Potency is the fitted concentration of half-maximal effect.

Sequence of Ferritin light chain (Equus caballus) (P02791 2-175 limits assumed): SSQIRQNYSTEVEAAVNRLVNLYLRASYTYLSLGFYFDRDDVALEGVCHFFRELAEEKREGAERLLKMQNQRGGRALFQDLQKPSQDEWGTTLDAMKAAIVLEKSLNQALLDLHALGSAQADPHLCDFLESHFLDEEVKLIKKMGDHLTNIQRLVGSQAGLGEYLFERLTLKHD

For this experiment, the target named is Ferritin light chain (Equus caballus) (UniProt P02791). In words: qHTS Assay for Identification of Novel General Anesthetics. Note: nearly all actives have a fitted effect of over 20% in size. The note with it: apoferritin/1-aminoanthracene competitive binding, fluorescence; series mostly up to 77.5 µM. The essentials:
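Read-out: endpoint 1-AMA fluorescence, excitation 380 nm and emission 535 nm, after compounds sit 10 min at room temperature with 10 uM horse-spleen apoferritin in 50% saturated 1-AMA/PBS. Values come from four-parameter Hill fits.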
Regarding `CC1Cc2ccccc2N1C(=O)CSc1nnc(C2CC2)n1C` (stereo unspecified), the Potency entry was “inactive”.
The value for `CC(C)S(=O)(=O)c1oc(-c2ccc(F)cc2)nc1S(=O)(=O)c1ccc(F)cc1` was “inactive”.
Next, `COc1ccc(Cl)cc1NC(=O)CCn1c(=O)c2cccn2c2ccccc21`: “inactive”; `O=S(=O)(NCC(c1ccccc1)N1CCc2ccccc21)c1ccccc1` (stereo unspecified): “inactive”; `COc1ccc(N2CCN(c3nc(-c4ccccc4F)nc4ccccc34)CC2)cc1`: “inactive”.
As to `COc1cccc(C(c2c(O)cc(C)n(Cc3ccco3)c2=O)N2CCN(c3ccccc3)CC2)c1` (stereo unspecified), the Potency entry was “inactive”.
For the compound `CCOc1cc(-c2nnc(SCC(=O)NC3CCCCC3)nc2-c2ccc(OC)c(OCC)c2)ccc1OC`, the Potency entry was “inactive”.
Next, `COc1ccc(OC)c(NC(=O)/C=C/c2ccc(C)o2)c1`: “inactive”; `CCc1ccc(NC(=O)C2CCCN2S(=O)(=O)c2ccc3nc(-c4ccccc4)[nH]c3c2)cc1` (stereo unspecified): “inactive”; `COc1ccc(OC)c(CCNC(=O)CCCn2c(=O)c3cccn3c3cccnc32)c1`: “inactive”.
Next, `CCCn1c2ccccc2c2cnn(CC(=O)N(C)c3ccccc3CC)c(=O)c21`: “inactive”; `COc1ccc(N(CC(=O)NCCc2ccc(Cl)cc2)S(=O)(=O)c2c(C)nn(C)c2C)cc1`: “inactive”; `Cc1cc(O)c(C(c2ccccc2)N2CCN(c3ccccc3F)CC2)c(=O)n1Cc1ccco1` (stereo unspecified): “inactive”.
Next, `CNC(=O)c1ccc(-c2nc(CN3CCc4ccccc43)c(C)o2)cc1`: “inactive”; `CCOc1cc(C2c3c(-c4ccc(Br)cc4)n[nH]c3C(=O)N2c2ccc(Cl)cc2)ccc1O` (stereo unspecified): “inactive”; `CCOc1ccc(N(C)S(=O)(=O)c2cc(-c3cnc(C)o3)ccc2OC)cc1`: “inactive”.
Take `O=c1cc2nc(-c3ccccc3)nc(SCCOc3ccc(Cl)cc3)n2[nH]1`: the Potency result is “inactive”.
The value for `COc1cc2c(cc1OC)C(COc1ccc(F)cc1)N(C(=O)c1ccccc1F)CC2` (stereo unspecified) was “inactive”.
Next, `C=CC(=O)c1ccc2ccccc2c1`: 17.8 µM (active); `COc1cc(C(=O)Nc2ccc(-n3c(C)nc4ccccc4c3=O)cc2)cc(OC)c1OC`: “inactive”; `COc1cc(OC)c(OC)cc1/C=C/c1nc2ccccc2c(=O)n1-c1ccc(Br)c(C)c1`: “inactive”.
The value for `CSc1ccc(C2c3c(oc4ccccc4c3=O)C(=O)N2CCCN2CCOCC2)cc1` (stereo unspecified) was “inactive”.
Turning to `CCC1CN(S(=O)(=O)c2cc(-c3cc(C)no3)ccc2C)c2cc(C)ccc2O1` (stereo unspecified), the Potency entry was “inactive”.
The value for `CC1Cc2ccccc2N1C(=O)CSc1nc2ccccc2o1` (stereo unspecified) was “inactive”; that for `Cc1ccc(NC(=O)CSc2nc3c([nH]c4ccccc43)c(=O)n2-c2ccccc2)c(C)c1` was “inactive”; that for `CC(C)c1ccc(S(=O)(=O)Nc2ccc(O)c(Sc3nc4ccccc4s3)c2)cc1` was “inactive”.
Turning to `CC(C)c1ccc(OCC(=O)N(Cc2ccc(N(C)C)cc2)C2CCS(=O)(=O)C2)cc1` (stereo unspecified), the Potency entry is “inactive”.
Next, `COc1ccc(C(=O)Nc2ccc(-n3nncc3-c3ccccc3)cc2)cc1OC`: “inactive”; `COc1ccc(-c2cn3c(C)c(C(=O)Nc4cc(C)cc(C)c4)sc3n2)cc1`: “inactive”; `Cc1cccc(N2CCN(C3=C(c4ccccc4)C(=O)c4ccccc43)CC2)c1C`: “inactive”.
Next, `Cc1ccc(F)c(NC(=O)CCOc2ccccc2C)c1`: “inactive”; `COc1ccc(N2CCN(C(=O)C3CCCN(C(=O)c4cc5sccc5n4C)C3)CC2)cc1` (stereo unspecified): “inactive”.
Consider `CC(=O)N1CCc2cc(S(=O)(=O)NC(Cc3ccccc3)C(=O)NCc3ccc(C)cc3)ccc21` (stereo unspecified), for which the Potency entry was “inactive”.
The value for `O=C(Cn1cc(SCc2cccc(Cl)c2)c2ccccc21)N1CCCCC1` was “inactive”; that for `O=C(c1cnn(-c2ccc(F)cc2)c1-n1cccc1)N1CCN(c2ccc(F)cc2)CC1` was “inactive”; that for `Cc1c(Cl)cccc1NC(=O)Cn1cc(C(=O)c2cccs2)c2ccccc21` was “inactive”.
The value for `Cn1cc(S(=O)(=O)N2CCCCCC2)cc1C(=O)N1CCN(c2ccc(F)cc2)CC1` was “inactive”; that for `Cc1cccc(OCC(=O)Nc2ccccc2F)c1` was “inactive”.
`O=C(NCC(c1ccc2c(c1)OCO2)N1CCN(c2ccccc2)CC1)C(=O)Nc1ccccc1F` (stereo unspecified): the Potency entry was “inactive”.
For the compound `CC(=O)c1ccc(NC(=O)CSc2c(C(C)C)cnc3c2c(=O)n(C)c(=O)n3C)cc1`, the Potency result is “inactive”.
The value for `COc1ccc(NC(=O)c2ccco2)cc1NC(=O)COc1ccc(C)c(C)c1` was “inactive”; that for `O=C(CSc1nccn1C1CCCC1)Nc1cc(C(F)(F)F)ccc1Cl` was “inactive”; that for `c1cnc(NC2C3CC4CC(C3)CC2C4)nc1` (stereo unspecified) was 5.62 µM (active).
The value for `O=S(=O)(c1ccccc1)c1nc(-c2ccc(Cl)cc2Cl)oc1N1CCCCC1` was “inactive”; that for `CC(C)(C)OC(=O)NCCCCCC(=O)N/N=C/c1coc2ccccc2c1=O` was “inactive”.
With `Cc1ccc(NC(=O)c2ccc3[nH]c(C)cc(=O)c3c2)c(C)c1`, the Potency result was “inactive”.
Next, `CCN1CCN(c2ncc3c(n2)CC(c2ccccc2O)CC3=O)CC1` (stereo unspecified): “inactive”; `CCCn1c2ccccc2c2cnn(CC(=O)NCC3CCN(Cc4ccc(C)cc4)CC3)c(=O)c21`: “inactive”.
Next, `CCCNC(=O)c1ccc2c(c1)ncn2-c1ccc(C)cc1C`: “inactive”; `Cc1ccc(C(=O)Nc2ccc(OCc3cc(=O)n4c5c(sc4n3)CCCC5)cc2)cc1`: “inactive”; `CCOc1cccc2c1N[C@@H](c1ccc(C(=O)O)cc1)[C@H]1CC=C[C@@H]21`: “inactive”.
The value for `O=c1c(/C=N/O)coc2ccc(Cl)cc12` was “inactive”; that for `CCOc1ccc(N(CC)S(=O)(=O)N2CCCC(C(=O)NCc3ccc(SC)cc3)C2)cc1` (stereo unspecified) was “inactive”.
For the compound `COc1ccc2ncc3c(-c4ccc(C)c(C)c4)nn(CC(=O)NC4CCCC4)c3c2c1`, the Potency entry is “inactive”.
The value for `COc1cc(NC(=O)c2cc3ccc4cccnc4c3[nH]2)cc(OC)c1OC` was “inactive”.
The value for `COC(=O)c1ccc(NC(=O)CCc2c(C)nn(-c3ccc(N4CCCC4)nn3)c2C)cc1` was “inactive”.
The value for `O=C(Nc1ccccc1F)C(c1ccccc1)N1Cc2ccccc2C1=O` (stereo unspecified) was “inactive”.
`COc1ccccc1CNC(=O)CCn1c(=O)c2ccccc2n(CC(=O)Nc2cccc(Cl)c2)c1=O`: the Potency result was “inactive”.
For the compound `Cc1c(Cl)cccc1-c1ccc(CNCCCSc2nnnn2C)o1`, the Potency result was “inactive”.
Next, `Cc1ccc(S(=O)(=O)NCCc2nnc3ccc(SCc4cccnc4)nn23)cc1`: “inactive”; `COc1ccc(CCNC(=O)c2ccc3c(c2)nc(C)n3-c2ccc(Br)cc2)cc1OC`: “inactive”; `CCCSc1nsc(N)n1`: “inactive”.
Consider `Cc1ccc(CCNC(=O)c2ccc(CS(=O)(=O)Cc3cccc(C)c3)o2)cc1`, for which the Potency result was “inactive”.
The value for `COc1ccc(Br)cc1C1CC(=O)Nc2c1c(C)nn2-c1nc(C)cc(C)n1` (stereo unspecified) was “inactive”; that for `O=C(Nc1ccccc1N1CCCC1)c1ccc2ccccc2c1` was “inactive”; that for `Cc1ccc(Cl)cc1NC(=O)C(C)n1nnc2sc(-c3ccccc3)cc2c1=O` (stereo unspecified) was “inactive”.
The value for `CCc1cnc2c(c1SCC(=O)c1ccccc1)c(=O)n(C)c(=O)n2C` was “inactive”; that for `CCOc1ccc(C(=O)Nc2ccc3nc4c(c(Nc5ccccc5OC)c3c2)CCCC4)cc1` was “inactive”.
Regarding `O=C(O)c1c(CNCc2cccc(F)c2)c2ccccc2n1Cc1ccccc1`, the Potency entry was “inactive”.
With `CSc1ccc(CCNC(=O)c2ccc3c(c2)nc2n3CCOC2)cc1`, the Potency entry is “inactive”.
Next, `COc1ccc(NC(=O)CCN2CCN(CCO)CC2)cc1`: “inactive”; `Nc1nc(SC23CC4CC(CC(C4)C2)C3)ns1`: “inactive”; `COc1ccc(CC(=O)NCCc2sc3nc(-c4ccc(OC)cc4)nn3c2C)cc1`: “inactive”.
The value for `O=C(Cn1nc(C(F)(F)F)c2c1CCCC2)Nc1ccc(Cl)cc1` was “inactive”; that for `CN1C(=O)c2ccccc2Sc2ccc(NC(=O)Cc3ccc(Cl)cc3)cc21` was “inactive”.
The value for `CCOc1ccc(C(NC(=O)c2cc(OC)c(OC)c(OC)c2)c2cc(Cl)c3cccnc3c2O)cc1` (stereo unspecified) was “inactive”; that for `CCc1cccc(NC(=O)CSc2nccn2C)c1` was “inactive”.
Turning to `O=[N+]([O-])c1ccccc1NCc1ccc(Cl)cc1`, the Potency was 8.91 µM (active).
Take `COC(=O)CSc1ccc2nnc(CCNS(=O)(=O)c3ccc(C)cc3)n2n1`: the Potency result is “inactive”.
Next, `CC(C)c1ccc(NC(=O)c2ccc(Cn3nc(N4CCN(c5ccccc5)CC4)ccc3=O)o2)cc1`: “inactive”; `COc1ccc(CNC(=O)CSCc2nc(-c3ccccc3F)oc2C)cc1`: “inactive”.
Next, `O=C(NCCCN1CCN(c2cccc(Cl)c2)CC1)c1nnc(Cc2ccc(F)cc2Cl)o1`: “inactive”; `Cc1ccc2nc(-c3ccc(C)c(NC(=O)Cc4ccccc4)c3)oc2c1`: “inactive”.
Next, `CCOc1ccc(OCC)c(NC(=O)CN(c2ccc(C)cc2)S(=O)(=O)c2c(C)n[nH]c2C)c1`: “inactive”; `Cc1ccc2occ(/C=N/NC(=O)c3ccccc3C)c(=O)c2c1`: 25.1 µM (active).
Turning to `CCCOc1ccc(C(=O)Nc2ccc3oc(-c4cccc(Cl)c4Cl)nc3c2)cc1`, the Potency entry is “inactive”.

The values above are taken from PubChem BioAssay AID485281 (National Center for Advancing Translational Sciences (NCATS), 2010).
